Screen size: about 5,500 compounds; about 2,000 (36%) were called active. About 18% were inconclusive and are not listed. Rule as the data show it: active = normalized growth mostly below about 0.91 (no sharp cut-off); inconclusive = no clear call, values can overlap the other calls; inactive = mostly above about 0.92. The list shows a part of the results.
Test: chemical genetic growth profiling, strain panel (AID 1159580);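 also: tested at 20 µM; growth read once vehicle control cultures reached saturation at 30 °C; 1 = growth at the plate median or of vehicle wells; lower values mean less growth of the strain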
Details: growth OD
[1] = S. cerevisiae deletion strains, locus YAL013W, strain DEP1, stronger effect = lower value
[2] = S. cerevisiae deletion strains, locus YBR229C, strain ROT2, stronger effect = lower value
[3] = S. cerevisiae deletion strains, locus YCL061C, strain MRC1, stronger effect = lower value
[4] = S. cerevisiae deletion strains, locus YDL101C, strain DUN1, stronger effect = lower value
[5] = S. cerevisiae deletion strains, locus YDR150W, strain NUM1, stronger effect = lower value
[6] = S. cerevisiae deletion strains, locus YEL061C, strain CIN8, stronger effect = lower value
[7] = S. cerevisiae deletion strains, locus YGR078C, strain PAC10, stronger effect = lower value
[8] = S. cerevisiae deletion strains, locus YGR229C, strain SMI1, stronger effect = lower value
[9] = S. cerevisiae deletion strains, locus YHR030C, strain SLT2, stronger effect = lower value
[10] = S. cerevisiae deletion strains, locus YHR087W, strain rtc3, stronger effect = lower value
[11] = S. cerevisiae deletion strains, locus YJR043C, strain POL32, stronger effect = lower value
[12] = S. cerevisiae deletion strains, locus YJR075W, strain HOC1, stronger effect = lower value
[13] = S. cerevisiae deletion strains, locus YKL190W, strain CNB1, stronger effect = lower value
[14] = S. cerevisiae deletion strains, locus YLR039C, strain RIC1, stronger effect = lower value
[15] = S. cerevisiae deletion strains, locus YLR058C, strain SHM2 (second series), stronger effect = lower value
[16] = S. cerevisiae deletion strains, locus YLR085C, strain ARP6, stronger effect = lower value
[17] = S. cerevisiae deletion strains, locus YLR262C, strain YPT6, stronger effect = lower value
[18] = S. cerevisiae deletion strains, locus YML094W, strain GIM5, stronger effect = lower value
[19] = S. cerevisiae deletion strains, locus YMR219W, strain ESC1, stronger effect = lower value
[20] = S. cerevisiae deletion strains, locus YMR263W, strain SAP30, stronger effect = lower value
[21] = S. cerevisiae deletion strains, locus YNL128W, strain TEP1, stronger effect = lower value
[22] = S. cerevisiae deletion strains, locus YNL153C, strain GIM3, stronger effect = lower value
[23] = S. cerevisiae deletion strains, locus YNL298W, strain CLA4 (second series), stronger effect = lower value
[24] = S. cerevisiae deletion strains, locus YNL322C, strain KRE1, stronger effect = lower value
[25] = S. cerevisiae deletion strains, locus YNR030W, strain Alg12, stronger effect = lower value
[26] = S. cerevisiae deletion strains, locus YPL055C, strain LGE1, stronger effect = lower value
[27] = S. cerevisiae deletion strains, locus YPL241C, strain CIN2, stronger effect = lower value
[28] = S. cerevisiae deletion strains, locus YPR135W, strain CTF4, stronger effect = lower value
[29] = S. cerevisiae strains, strain wild type, stronger effect = lower value

Measured: normalized growth

NNC(=S)Nc1cc(C(F)(F)F)ccc1Cl
active: [1] 0.926 | [2] 0.87 | [3] 0.828 | [4] 0.875 | S. cerevisiae deletion strains, locus YDL134C, strain PPH21, stronger effect = lower value 0.86 | [6] 0.807 | [7] 0.848 | [9] 0.324 | [11] 0.88 | [13] 0.64 | [14] 0.711 | [16] 0.298 | [17] 0.804 | [18] 0.81 | [21] 0.858 | [22] 0.899 | [23] 0.408 | [25] 0.525 | [26] 0.786 | [27] 0.664 | [28] 0.373
inactive: [5] 0.872 | [8] 0.997 | [10] 0.938 | [12] 0.92 | [15] 0.977 | [19] 0.978 | [20] 0.914 | [24] 0.993

NC(=S)Nc1cc(Cl)ccc1Cl
inactive: [1] 0.99 | [2] 0.976 | [4] 0.975 | [5] 0.906 | [6] 0.961 | [7] 0.975 | [8] 1 | [9] 0.888 | [10] 0.953 | [11] 0.997 | [12] 0.997 | [13] 0.999 | [14] 0.947 | [15] 0.981 | [16] 0.919 | [17] 0.979 | [18] 0.915 | [19] 1 | [20] 0.969 | [21] 0.993 | [22] 1 | [23] 0.944 | [24] 0.987 | [25] 0.988 | [26] 0.835 | [27] 0.988 | [28] 0.84 | [29] 0.99

NNC(=S)Nc1ccc(C(F)(F)F)cc1
active: [1] 0.918 | [2] 0.895 | [3] 0.872 | [6] 0.796 | [7] 0.867 | [9] 0.331 | [10] 0.899 | [13] 0.715 | [16] 0.254 | [18] 0.703 | [22] 0.912 | [23] 0.378 | [25] 0.522 | [26] 0.735 | [27] 0.661 | [28] 0.513 | [29] 0.756
inactive: [4] 0.982 | [5] 0.899 | [11] 0.972 | [12] 0.961 | [14] 0.847 | [15] 0.968 | [17] 0.962 | [19] 0.985 | [20] 0.937 | [24] 0.999

— PubChem BioAssay AID1159580 (chemical genetic matrix, 2015)
